Consider 103 compounds from PubChem BioAssay AID652031 (The Scripps Research Institute Molecular Screening Center, 2013).

Out of some 16,000 compounds screened, about 70 (0.4%) were called active. The entries come from a sample that favours actives as a whole. A number with no mark means an inactive call. Cut-off read from the data, not from the text of the source: active = inhibition above about 50%; inactive = the rest.

The assay deals with Kappa-type opioid receptor (Homo sapiens) (UniProt P41145). Put plainly: antagonists of human kappa opioid receptor OPRK1, Maybridge library (AID 652031). Conditions: OPRK1 cells, antagonist mode, fluorescence readout; at 9 µM; hits give high values.
Chain of Kappa-type opioid receptor (Homo sapiens) (P41145 whole entry, looked up): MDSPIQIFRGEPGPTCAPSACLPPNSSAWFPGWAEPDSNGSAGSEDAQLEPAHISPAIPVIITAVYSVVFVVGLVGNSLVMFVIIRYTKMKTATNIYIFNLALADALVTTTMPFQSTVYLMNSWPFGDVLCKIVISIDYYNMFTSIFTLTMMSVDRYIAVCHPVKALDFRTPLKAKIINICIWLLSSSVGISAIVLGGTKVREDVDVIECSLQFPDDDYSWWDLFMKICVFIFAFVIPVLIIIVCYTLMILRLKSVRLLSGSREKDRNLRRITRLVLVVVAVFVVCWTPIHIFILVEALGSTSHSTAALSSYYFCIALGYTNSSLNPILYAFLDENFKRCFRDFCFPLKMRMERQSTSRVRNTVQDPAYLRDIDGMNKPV
With `COC(=O)c1ccccc1NC(=S)NNC(=O)c1ccc([N+](=O)[O-])cc1`, the inhibition was 7.8%.
Under `O=S(=O)(CCSc1ccccc1NS(=O)(=O)c1cccs1)c1ccc(Cl)cc1` stands -16.4%.
Under `CN(C)NC(=O)c1csnc1-c1c(Cl)cccc1Cl` stands 36.6%.
Under `Cc1nnsc1C(=O)NN(C)c1ccc([N+](=O)[O-])cn1` stands 14.8%; under `S=C(Nc1cccnc1)N1CCCN(Cc2ccc(Cl)cc2Cl)CC1`, 4.7%.
With `O=c1oc(/C=C/c2ccccc2)nc2ccccc12`, the inhibition is -41.1%.
Regarding `O=C(c1ccccc1I)c1c[nH]c2ccccc12`, the inhibition was 2.4%.
The same measure for `Cc1cc(-c2noc(-c3cccs3)n2)no1`: -20.2%; for `N#C/C(=C\C=C\c1ccccc1)c1nc2ccccc2[nH]1`: 13.4%.
With `COc1cccc2cc(C(=O)O)oc12`, the inhibition is 19.9%.
As for `CCCc1c(C(=O)O)cnn1-c1ccc(Cl)cc1`, the inhibition was -5.5%.
The same measure for `N#C/C(=C\c1sccc1Oc1ccccc1)S(=O)(=O)c1ccc(C(F)(F)F)cn1`: -9.5%; for `CC(=O)c1nnc2cc(C)nn2c1C`: 28.9%.
The same measure for `O=C1C=C(NNc2ccccc2)CCC1`: -30.2%; for `O=C(OCc1ccco1)c1cnc(Nc2ccc(OC(F)(F)F)cc2)nc1C(F)(F)F`: 17.4%.
The same measure for `Cc1cc(C(=O)NNC(=O)c2cc(C)n(C(C)(C)C)n2)no1`: 8.1%.
In the case of `COC(=O)CCN1CCc2cc(N=Nc3ccc(C(F)(F)F)cc3)ccc21`, the inhibition is 15.2%.
The same measure for `CCSC(=O)NCc1ccccc1`: -12.7%.
The same measure for `O=c1oc2ccc(Cl)cc2cc1-c1ccc([N+](=O)[O-])cc1`: -18.5%; for `CSc1sc(C(=O)Nc2cccc(Cl)c2)c(-c2cccs2)c1C#N`: 5.9%; for `COC(=O)c1cnc(N2CCCN(C(=O)C3COc4ccccc4O3)CC2)nc1C(F)(F)F` (stereo not drawn): -8.4%.
The same measure for `O=C(c1ccc(F)cc1)C1CCN(Cc2cn[nH]c2-c2ccccc2)CC1`: -2.9%; for `COC(=O)c1ccc(S(=O)(=O)N2CCN(c3ccc([N+](=O)[O-])cn3)CC2)n1C`: -6.6%; for `O=[N+]([O-])c1cc(C(F)(F)F)ccc1OCCO`: 6.7%.
For the compound `COC(=O)c1ccccc1NC(=O)c1ccc(Oc2cc(Cl)cc(Cl)c2)o1`, the inhibition was -7%.
Under `CCN(CCN1C(=O)CCC1=O)c1cccc(NC(C)=O)c1` stands -3.7%; under `CCOC(=O)c1c(C)csc1NC(=O)CC(=O)C(F)(F)F`, -3%.
Under `CN(C(=O)Nc1ccc(Cl)cc1)n1cnc2ccccc2c1=O` stands -1.9%.
Under `Cc1ccc(NC(C(=O)O)c2ccccc2)cc1` (stereo not drawn) stands -11.7%; under `O=C(NCc1cccnc1)c1ccccc1NC(=O)c1c(F)cccc1F`, -15.7%.
In the case of `CCOC(=O)N1CCN(CC(O)COc2ccc(OC(F)(F)F)cc2)CC1` (stereo not drawn), the inhibition was 3.6%.
Under `CSc1nc(N/C=C(\C#N)C(=O)c2cccs2)n2nc(C)cc2n1` stands 9.3%; under `O=C(Nc1ccccc1)N1CCN(Cc2ccccc2)CC1`, 8.5%; under `O=C(O)CCC(=O)Nc1ccc2c(c1)OCCCO2`, 8.3%.
The same measure for `Cc1nn(S(=O)(=O)c2ccc(Cl)cc2)cc1-c1ccccc1`: 0.1%; for `N#Cc1ccc(Oc2ccc(Cl)cc2)c([N+](=O)[O-])c1`: 5.4%.
Under `COc1ccc(Cc2nc(C(C)(C)C)cs2)cc1` stands 10.7%; under `O=C(CSC1=NCCc2ccccc21)Nc1ccc(F)cc1F`, -6.1%; under `O=C(O)C1CCC1C(=O)Nc1nnc(C2CC2)s1` (stereo not drawn), 7.5%.
Consider `FC(F)(F)c1cnc(NN=C2CCSCC2)c(Cl)c1`, for which the inhibition is -7.6%.
The same measure for `CSc1cccc(NC(=O)C(=O)NCCc2ccccn2)c1`: 17.5%; for `Cn1c(=O)c2c(ncn2Cc2nnc(-c3ccccc3)o2)n(C)c1=O`: -5.9%; for `Cc1cc(NC(=O)c2cc(-c3ccccc3)c(C(F)(F)F)s2)no1`: -1.6%.
For `CCOC(=O)c1nnc2c(Br)c(C)nn2c1C`, the inhibition is 3.1%.
Under `Cn1cnnc1SCC(=O)Nc1cc(C(F)(F)F)cc(C(F)(F)F)c1` stands 0.9%; under `O=C(NCc1ccc(F)cc1F)c1cc(C(F)(F)F)cc(C(F)(F)F)c1`, 2.1%; under `c1ccc(-c2nsc(N3CCNCC3)n2)cc1`, 1.1%.
Consider `c1ccc(C2=NCCN=C2c2ccccc2)cc1`, for which the inhibition was -1.9%.
`Cc1nc(C(F)(F)F)ccc1NC(=O)/C=C\C(=O)O`: the inhibition was -4.6%.
`O=C(c1ccc(Oc2ccc(Cl)cc2)c([N+](=O)[O-])c1)N1CCCC1`: the inhibition is 4.1%.
Regarding `N#CCc1ccc(NC(=O)c2ccccc2C(=O)Nc2ccc(CC#N)cc2)cc1`, the inhibition was 20.8%.
Under `COC(=O)c1ccc(/C=C2\C(=O)Nc3ccccc32)n1-c1ccc(F)cc1` stands 84.7% (active); under `O=C(CSc1nc2ccccc2o1)N1CCC(n2cccc2)CC1`, 1.7%.
The same measure for `COC(=O)c1ccccc1N(C)C(=O)c1cc(OC)c(OC)c(OC)c1`: 2.6%; for `COc1ccc(OC(=O)/C=C/c2sc3ccccc3c2C)cc1`: 8.8%; for `COc1c(/C(N)=N/O)cc(C)c2c1CCC2`: -7.6%.
Regarding `COc1ccc(COCC(O)CN2CCN(c3ccc(C(F)(F)F)cn3)CC2)cc1` (stereo not drawn), the inhibition was -10.5%.
The same measure for `COc1ccccc1N1CCN(C/C(N)=N/O)CC1`: -2.8%; for `O=C(O)CCC(=O)Nc1ccccc1`: 9.6%; for `CC(C)(C)NC(=O)N/N=C/c1[nH]ncc1Br`: 1%.
Under `c1ccc(-n2cccc2)c(N2CCCCC2)c1` stands -9.4%; under `CS/C(=N/S(=O)(=O)c1c(C)noc1C)NNC(=O)Nc1ccc(Cl)cc1`, 1.3%.
The same measure for `CCCS(=O)(=O)c1csc(C(=O)OC)c1N/N=C/c1cccs1`: -24.1%; for `O=C(Nc1ccc(OCc2ccccc2)cc1)Nc1ccc2c(c1)C(=O)OC2`: -8.9%; for `N#Cc1cccnc1NNC(=O)Nc1ccc(OCc2ccccc2)cc1`: 13.7%.
Take `Cc1nc2sc(-c3ccccc3)cc2c(=O)o1`: the inhibition was -0.4%.
For the compound `O=C(Cn1nnc2ccccc21)NCCSCc1ccco1`, the inhibition was 6.7%.
The same measure for `Cc1ccc(S(=O)(=O)NNC(=S)NC(C)(C)C)cc1`: -0.7%; for `Cc1ccc([N+](=O)[O-])c(C(=O)NCC(=O)O)c1`: -15.5%; for `CC(=O)Nc1ccc(/C(N)=N/O)cc1`: 9.1%.
Under `O=C(Nc1ccccc1C(=O)NC1CCSC1)c1cccc(Cl)c1` (stereo not drawn) stands -15%; under `Cc1nc2c(ncn2-c2ccccc2)c(=O)n1NC(=O)CN1CCCC1`, 1.8%.
In the case of `CC(N)=NCCc1ccncc1`, the inhibition is -6%.
The same measure for `O=[N+]([O-])c1ccc(N2CCSCC2)cc1O`: 3.6%.
Under `Cc1ccc(Oc2c(C)[nH]c(=S)[nH]c2=O)cc1` stands -1.2%; under `CN(C)c1cccc2c1c(NC(=O)Nc1ccc(OCc3ccccc3)cc1)nn2C`, 60.6% (active); under `Cc1ccc(S(=O)(=O)NC(=O)NNc2ncnc3scc(-c4ccccc4)c23)cc1`, -34.5%.
The same measure for `CCOC(=O)/C(C#N)=C/c1ccc(-c2nccs2)cc1C(C)(C)C`: -2.8%; for `Cc1c(C)c(C)c(CSC(=N)CC#N)c(C)c1C`: -7.6%; for `CC(C)NC(=O)NNc1c(Cl)cncc1Cl`: 4.6%.
Turning to `N#C/C(=C\c1cccn1S(=O)(=O)c1ccccc1)C(=O)c1ccccc1`, the inhibition is 7.4%.
On to `Clc1cncc(Cl)c1N/N=C/C1CC2C=CC1C2` (stereo not drawn), for which the inhibition is 1.3%.
As to `COc1ccc(/C(C)=N/Nc2c([N+](=O)[O-])cc(C(F)(F)F)cc2[N+](=O)[O-])cc1CC#N`, the inhibition is -23.7%.
For `O=C(CN1CCOCC1)NNC(=O)c1cccs1`, the inhibition was 9.5%.
With `O=S(=O)(Cc1cccc(C(F)(F)F)c1)NCc1ccc2c(c1)OCO2`, the inhibition is 9.5%.
The same measure for `Nc1ccccc1SC(C[N+](=O)[O-])c1ccccc1` (stereo not drawn): 10.6%.
For `Cn1cnc(S(=O)(=O)Nc2ccc3[nH]ccc3c2)c1`, the inhibition was -0.5%.
The same measure for `O=[N+]([O-])c1ccc2ncccc2c1-n1cccc1`: -23.5%.
Under `CC(C)n1c(SCC(=O)c2cccc([N+](=O)[O-])c2)nc2cc(C(F)(F)F)ccc21` stands -1.6%.
The same measure for `O=C(NNC(=S)Nc1ccc(S(=O)(=O)N2CCCCC2)cc1)c1ccncc1`: 6%; for `N#Cc1cn(-c2cccc(C(F)(F)F)c2)c(=O)n(Cc2ccc(Cl)cc2)c1=O`: -10.4%.
For the compound `O=C(CSc1ccc(Cl)cc1)NCCSCc1ccco1`, the inhibition is 15.7%.
Under `Cc1ccc(S(=O)(=O)NNC(=O)CCc2nc(-c3ccc(Cl)cc3)no2)cc1` stands -5.8%; under `O=C(CSc1nnc(-c2ccncc2)n1Cc1ccccc1)Nc1nnc(-c2ccco2)s1`, 2.3%.
Under `O=C(N/N=C/c1cccs1)C(=O)Nc1ccc(Cl)c(Cl)c1` stands -4.8%; under `CC(=O)c1cc([N+](=O)[O-])c(NC2CCCCC2)s1`, -27.9%.
The same measure for `CC(CC(=O)O)Oc1ccc(Cl)cc1[N+](=O)[O-]` (stereo not drawn): -0.1%; for `O=C(NC(=O)C1CCN(c2ncccc2[N+](=O)[O-])CC1)Nc1ccc(Cl)cc1`: -2%.
With `CC(=O)OCC(=O)[C@@]1(O)[C@H](C)CC2C3CCC4=CC(=O)C=CC4(C)C3=CCC21C` (stereo partly drawn), the inhibition was 0.2%.
As to `CC(C)S(=O)(=O)c1cscc1N/C=C(/C#N)C(=O)C1CC1`, the inhibition was 14.8%.
As for `N#CCc1ccc(OC(=O)c2cccnc2)cc1`, the inhibition was -6.4%.
Regarding `O=C(Nc1ccc(F)cc1OC(F)(F)F)N1CCC(O)CC1`, the inhibition was -18%.
The same measure for `O=c1[nH]c2cc(Cl)c(Cl)cc2n1-c1ccncc1`: -14.5%.
